Assay results reported in PubChem BioAssay (NCATS).
Records with an inconclusive call do not appear. The source made the active and inactive calls. Calls come from the whole dose curve; as a rule, active = well fitted curve in the direction sought with a large enough effect; inconclusive = small, poorly fitted or top-dose-only effect, or another doubt; inactive = no such curve, though single readings can be large; an effect the other way counts as inactive or inconclusive.

How the values were obtained:
[1] = qHTS of pediatric cancer cell lines to identify multiple opportunities for drug repurposing: Primary screen for TC32 cells (AID 1347089); note: nearly all actives have a fitted effect of over 60% in size
How it was run: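 TC32 cells, 500-1,000/well in growth medium, compound-treated 48 h at 37 °C; viability from CellTiter-Glo luminescence. Primary screen: MIPE 11-point (0.78 nM–46 µM final), NPC 8-point (0.59 nM–46 µM final); confirmatory at 11-point dilutions.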

[2] = qHTS of pediatric cancer cell lines to identify multiple opportunities for drug repurposing: Primary screen for A673 cells (AID 1347092); note: nearly all actives have a fitted effect of over 45% in size
How it was run: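 A673 cells (500-1,000 cells/well) were treated 48 hours at 37 degrees C with compounds at 11-point (0.78 nM to 46 µM) or 8-point (0.59 nM to 46 µM) dilutions. Viability read by CellTiter-Glo luminescence; concentration-response curves fitted.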

[3] = qHTS of pediatric cancer cell lines to identify multiple opportunities for drug repurposing: Primary screen for SK-N-MC cells (AID 1347093)
How it was run: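 Metabolically active cells were quantified by ATP-dependent luminescence (CellTiter-Glo, 15 min at room temperature) following 48 h treatment. Cells had been plated at 500-1,000 per well and settled for 5 h beforehand.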

[4] = qHTS of pediatric cancer cell lines to identify multiple opportunities for drug repurposing: Primary screen for NB-EBc1 cells (AID 1347095)
How it was run: (§1)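 500-1,000 cells/well; 5 h pre-incubation 37 °C/5% CO2; compound pinned; 48 h; CellTiter-Glo, 15 min RT; luminescence. MIPE 11-pt from 0.78 nM, NPC 8-pt from 0.59 nM final. Bortezomib 2.3 µM final as positive control.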

[5] = qHTS of pediatric cancer cell lines to identify multiple opportunities for drug repurposing: Primary screen for U-2 OS cells (AID 1347096); note: nearly all actives have a fitted effect of over 50% in size
How it was run: (§2)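 Viability after 48 h compound treatment at 37C, 500-1,000 cells/well, read as ATP luminescence with CellTiter-Glo. Primary screens used 11-point (MIPE, 0.78 nM-46 µM) or 8-point (NPC, 0.59 nM-46 µM) final concentrations; follow-up screens used 11-point dilutions.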

[6] = qHTS of pediatric cancer cell lines to identify multiple opportunities for drug repurposing: Primary screen for SK-N-SH cells (AID 1347098); note: nearly all actives have a fitted effect of over 65% in size
How it was run: (§3)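 Cells (500-1,000/well) rested 5 h, then received compounds for 48 h; metabolically active cells were measured by CellTiter-Glo luminescence. Final concentrations spanned up to 46 µM (MIPE, 11-point) or 0.59 nM-46 µM (NPC, 8-point) in primary screens, 11-point in follow-ups.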

[7] = qHTS of pediatric cancer cell lines to identify multiple opportunities for drug repurposing: Primary screen for NB1643 cells (AID 1347099); note: nearly all actives have a fitted effect of over 50% in size
How it was run: as §1

[8] = qHTS of pediatric cancer cell lines to identify multiple opportunities for drug repurposing: Primary screen for RD cells (AID 1347104); note: nearly all actives have a fitted effect of over 55% in size
How it was run: as §1

[9] = qHTS of pediatric cancer cell lines to identify multiple opportunities for drug repurposing: Primary screen for MG 63 (6-TG R) cells (AID 1347105); note: nearly all actives have a fitted effect of over 50% in size
How it was run: as §1

[10] = qHTS of pediatric cancer cell lines to identify multiple opportunities for drug repurposing: Primary screen for BT-37 cells (AID 1347094)
How it was run: as §1

[11] = qHTS of pediatric cancer cell lines to identify multiple opportunities for drug repurposing: Primary screen for Saos-2 cells (AID 1347097); note: nearly all actives have a fitted effect of over 40% in size
How it was run: as §1

[12] = qHTS of pediatric cancer cell lines to identify multiple opportunities for drug repurposing: Primary screen for LAN-5 cells (AID 1347100)
How it was run: as §2

[13] = qHTS of pediatric cancer cell lines to identify multiple opportunities for drug repurposing: Primary screen for BT-12 cells (AID 1347101); note: nearly all actives have a fitted effect of over 25% in size
How it was run: as §3

[14] = qHTS of pediatric cancer cell lines to identify multiple opportunities for drug repurposing: Primary screen for Rh18 cells (AID 1347102); note: nearly all actives have a fitted effect of over 65% in size
How it was run: as §2

[15] = qHTS of pediatric cancer cell lines to identify multiple opportunities for drug repurposing: Primary screen for OHS-50 cells (AID 1347103); note: nearly all actives have a fitted effect of over 40% in size
How it was run: as §3

[16] = qHTS of pediatric cancer cell lines to identify multiple opportunities for drug repurposing: Primary screen for SJ-GBM2 cells (AID 1347091)
How it was run: (§4)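 Viability measured as metabolically active cells via CellTiter-Glo luminescence following 48 hours of compound exposure, 11-point dilutions in confirmatory testing. 500-1,000 cells/well plated 5 hours before dosing; controls were DMSO and 2.3 µM bortezomib.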

[17] = qHTS of pediatric cancer cell lines to identify multiple opportunities for drug repurposing: Primary screen for DAOY cells (AID 1347090); note: nearly all actives have a fitted effect of over 55% in size
How it was run: as §4
Potency is the fitted concentration of half-maximal effect.

Row | Structure (SMILES) | Potency [1] | Potency [2] | Potency [3] | Potency [4] | Potency [5] | Potency [6] | Potency [7] | Potency [8] | Potency [9] | Potency [10] | Potency [11] | Potency [12] | Potency [13] | Potency [14] | Potency [15] | Potency [16] | Potency [17]
1 | CN(C)Cc1ccc(-c2nc3cccc4c3n2CCNC4=O)cc1 | inactive | 11.8 µM (active) | 11.8 µM (active) | 16.6 µM (active) | inactive | 21.5 µM (active) | 23.5 µM (active) | 16.6 µM (active) | inactive | – | – | – | – | – | – | – | –
2 | Cc1nnc(C(C)C)n1C1C[C@H]2CC[C@@H](C1)N2CC[C@H](NC(=O)C1CCC(F)(F)CC1)c1ccccc1 (some centres undefined) | inactive | 14.8 µM (active) | 4.18 µM (active) | inactive | inactive | inactive | 18.7 µM (active) | – | inactive | inactive | inactive | inactive | inactive | inactive | inactive | – | –
3 | Cc1ccc(/C=N/NC(=O)c2ccccc2Oc2ccccc2)o1 | inactive | – | 16.6 µM (active) | 23.5 µM (active) | inactive | – | 18.7 µM (active) | – | inactive | – | – | – | – | inactive | 21.7 µM (active) | 20.9 µM (active) | –
4 | COc1cc(N2CCC(N3CCN(C)CC3)CC2)ccc1Nc1ncnc(Nc2ccccc2S(=O)(=O)C(C)C)n1 | – | – | – | – | inactive | 27.1 µM (active) | – | – | – | 15.3 µM (active) | inactive | – | – | – | – | – | inactive
5 | CO[C@H]1C(=O)[C@]2(C)[C@@H](OC)C[C@H]3OC[C@@]3(OC(C)=O)[C@H]2[C@H](OC(=O)c2ccccc2)[C@]2(O)C[C@H](OC(=O)[C@H](O)[C@@H](NC(=O)OC(C)(C)C)c3ccccc3)C(C)=C1C2(C)C | 1.47 µM (active) | 0.001 µM (active) | 29.6 µM (active) | – | inactive | inactive | inactive | – | – | – | 0.001 µM (active) | 0.001 µM (active) | – | – | 0.685 µM (active) | – | –
6 | O=c1cc(CN2CCOCC2)occ1OCCCCCSc1ccnc2cc(C(F)(F)F)ccc12 | inactive | 14.8 µM (active) | 1.32 µM (active) | – | – | – | – | – | – | – | 4.18 µM (active) | – | – | – | 15.3 µM (active) | – | –
7 | CCOc1ccc(Nc2nc(-c3c(C)nc4ccccn34)cs2)cc1 | 0.165 µM (active) | 0.003 µM (active) | 0.0047 µM (active) | – | inactive | inactive | inactive | inactive | inactive | – | inactive | 0.001 µM (active) | – | inactive | 0.0039 µM (active) | – | –
8 | CCOC(CN1C(=O)[C@](CC(=O)Nc2ccc(C)cc2)(NC(=O)Nc2ccc(C)cc2)c2ccccc21)OCC | inactive | 29.6 µM (active) | 11.8 µM (active) | – | inactive | inactive | 16.6 µM (active) | – | – | – | – | – | – | inactive | – | – | –
9 | C[C@]12CCC3c4ccc(O)cc4CCC3C1CCC2=O (some centres undefined) | inactive | – | inactive | inactive | inactive | inactive | – | inactive | inactive | inactive | – | inactive | – | inactive | – | – | –
10 | O=C(Nc1cccc(Br)c1)c1cccc(S(=O)(=O)N2CCCCCC2)c1 | inactive | – | – | – | inactive | – | – | – | – | – | 16.6 µM (active) | – | – | – | 19.3 µM (active) | – | –
11 | Cc1nc(N)sc1-c1ccnc(Nc2ccc(N3CCOCC3)cc2)n1 | – | 9.35 µM (active) | 1.05 µM (active) | 23.5 µM (active) | 18.7 µM (active) | 6.81 µM (active) | 9.35 µM (active) | 20.9 µM (active) | 5.9 µM (active) | 24.3 µM (active) | 11.8 µM (active) | 0.332 µM (active) | 24.3 µM (active) | – | 3.85 µM (active) | – | 18.7 µM (active)
12 | COCCOc1nc(-c2ccc(Cl)c(Cl)c2)n(-c2ccc(NC(=O)CCl)cc2)n1 | inactive | – | 4.69 µM (active) | 16.6 µM (active) | inactive | – | 16.6 µM (active) | – | – | – | – | 18.7 µM (active) | 5.44 µM (active) | – | 6.11 µM (active) | – | –
13 | O=c1c(O)c(-c2ccc(O)cc2)oc2cc(O)cc(O)c12 | inactive | – | 11.8 µM (active) | 9.35 µM (active) | inactive | – | 11.8 µM (active) | – | inactive | – | inactive | 6.62 µM (active) | – | – | – | 14.8 µM (active) | –
14 | Clc1cc(Cl)cc(CNc2ncncc2-c2ccc3c(c2)OCO3)c1 | inactive | 14.8 µM (active) | 13.2 µM (active) | 11.8 µM (active) | inactive | – | – | – | – | – | 16.6 µM (active) | – | – | – | – | – | –
15 | CS(=O)(=O)N(Cc1ccco1)CC(O)Cn1c2ccccc2c2ccccc21 (centres undefined) | – | – | – | inactive | inactive | inactive | – | – | inactive | inactive | – | inactive | – | inactive | – | – | inactive
16 | CCCCCNC(=O)N1CCC(CN(Cc2ccc(Cl)cc2)Cc2ccc([N+](=O)[O-])s2)C1 (centres undefined) | inactive | – | 9.35 µM (active) | 26.4 µM (active) | – | inactive | 23.5 µM (active) | 29.6 µM (active) | – | – | – | – | – | – | 24.3 µM (active) | inactive | –
17 | CC(C)n1cnc2c(NCCCCCCNC(=O)OC(C)(C)C)nc(NCCO)nc21 | inactive | 18.7 µM (active) | – | inactive | inactive | inactive | inactive | 33.2 µM (active) | inactive | – | inactive | – | – | inactive | – | – | –
18 | CC[C@@]1(O)C[C@H](O[C@H]2C[C@H](N(C)C)[C@H](O[C@H]3C[C@H](O)[C@H](O[C@H]4CCC(=O)[C@H](C)O4)[C@H](C)O3)[C@H](C)O2)c2c(cc3c(c2O)C(=O)c2c(O)cccc2C3=O)[C@@H]1C(=O)OC | – | 4.69 µM (active) | 18.7 µM (active) | 0.526 µM (active) | inactive | – | – | inactive | – | 0.385 µM (active) | 16.6 µM (active) | 2.35 µM (active) | – | inactive | inactive | 0.372 µM (active) | –
19 | Cc1ccc(Nc2cc(-c3cccc(N4C(=O)c5ccccc5C4=O)c3)ncn2)cc1NS(C)(=O)=O | inactive | – | – | – | inactive | – | – | – | inactive | – | 33.2 µM (active) | 23.5 µM (active) | – | – | – | – | –
20 | O=C(NCc1ccccc1)c1csc(Nc2ccncn2)n1 | inactive | – | 20.9 µM (active) | 14.8 µM (active) | – | – | 13.2 µM (active) | 29.6 µM (active) | 23.5 µM (active) | 17.2 µM (active) | 11.8 µM (active) | 13.2 µM (active) | 19.3 µM (active) | 23.5 µM (active) | – | – | –
